For 18 compounds, inhibition results are on record in PubChem BioAssay.

Values without a mark were called inactive. No rule for the calls is given here.

For this assay, the target named is Pantothenate synthetase (Mycobacterium tuberculosis (strain ATCC 25618 / H37Rv)) (UniProt P9WIL5). As to the kind of experiment: Coupled enzyme confirmation of inhibitors against recombinant Mtb PanC (AID 375).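 Also: 0% = full reaction with vehicle and 100% = no enzyme background.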 The conditions noted are these: coupled enzyme assay; at 10 µM, stronger effect = higher value.
Chain of Pantothenate synthetase (Mycobacterium tuberculosis (strain ATCC 25618 / H37Rv)) (P9WIL5 whole entry, looked up): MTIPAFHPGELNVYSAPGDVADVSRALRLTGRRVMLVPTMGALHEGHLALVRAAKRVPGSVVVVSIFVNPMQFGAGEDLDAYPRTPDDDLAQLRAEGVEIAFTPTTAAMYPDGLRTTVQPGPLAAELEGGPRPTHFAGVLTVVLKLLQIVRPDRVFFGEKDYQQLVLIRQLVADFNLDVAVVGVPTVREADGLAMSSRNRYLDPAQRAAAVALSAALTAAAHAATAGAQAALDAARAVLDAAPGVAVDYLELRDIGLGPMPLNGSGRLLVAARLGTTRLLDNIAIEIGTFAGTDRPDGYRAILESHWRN

Broadly, the inhibition is how much of the control response was suppressed. For `COc1ccc(CN2CC(C(=O)NCCCOC(C)C)CC2=O)cc1` (stereo not drawn), the inhibition is 3%. For `CCOC(=O)C1CCCN(c2c(N3CCN(c4ccccn4)CC3)c(=O)c2=O)C1` (stereo not drawn), the inhibition was 2%. In the case of `COc1ccc(-c2noc(CN3C(=O)c4ccccc4C3=O)n2)cc1` it was 0%.

Consider `C/C(Cl)=C/Cn1c(SCc2ccc(Cl)cc2)nc2c1c(=O)[nH]c(=O)n2C`, for which the inhibition is 0%. In the case of `O=C(Nc1nnc(SCC(=O)N2CCCCC2)s1)C1CCCCC1` it was 5%; in that of `O=c1[nH]c2ccc(Br)cc2c(-c2ccccc2)c1N1CCOCC1`, 1%. In the case of `COc1ccc(OC)c(C2/C(=C(\O)c3ccc4c(c3)OCCO4)C(=O)C(=O)N2CCCN(C)C)c1` (stereo not drawn) it was 0%; in that of `COCCn1c(C)cc(C(=O)COC(=O)c2ccc(N3CCCC3=O)cc2)c1C`, 2%; in that of `O=C(Nc1ccc2c(c1)OCO2)c1ccc(CN2CCOCC2)cc1`, 1%. With `CCOC(=O)C1CCN(C(=O)COc2ccc(S(=O)(=O)NC(C)C)cc2Cl)CC1`, the inhibition was 0%.

As to `CCOC(=O)C1CCN(C(=O)Nc2ccc(Cl)cc2Cl)CC1`, the inhibition was 0%.

For the compound `CCCN(Cc1cc2ccc(C)cc2[nH]c1=O)C(=O)c1cccnc1`, the inhibition is 2%. Turning to `Cc1noc(C)c1C(=O)Nc1sc(C)c(C)c1C#N`, the inhibition was 2%.

For `N#Cc1cc2c(nc1SCC(=O)Nc1sc3c(c1C#N)CCC3)CCCCC2`, the inhibition was 0%. On to `CCOc1ccccc1N(C(=O)Cn1nnnc1-c1ccc(C)o1)C(CC)C(=O)NC(C)(C)C` (stereo not drawn), for which the inhibition was 0%. For `Cc1ccccc1-c1nc(CS(=O)(=O)CC(=O)NCc2ccccc2)c(C)o1` the value was 0%. As for `O=c1c2[nH]c3cccc(Cl)c3c2ncn1CCN1CCCCC1`, the inhibition is 6%. For `O=C(CN1CCN(Cc2ccccc2)CC1)Nc1ccc(Cl)cn1` the value was 3%.
